From the supplement of paper PMC11732987, “Enantioselective OTUD7B fragment discovery through chemoproteomics screening and high-throughput optimisation” (Communications Chemistry, 2025)
Unmarked numbers belong to inactive results.

How the values were obtained:
Experiment in all cases: log2 ratio of Biotin-Ahx-Ub-VS probe labelling (fragment/DMSO); higher = less target engagement (more negative = stronger competition), active = hit call of the paper (q ≤ 0.05, log2 ratio ≤ -1)
Settings in all cases: compound concentration: 200 uM; treatment time: 3 h
OTUD6B = target: T1, OTUD6B (UniProt Q8N6M0)
T1 sequence (whole entry): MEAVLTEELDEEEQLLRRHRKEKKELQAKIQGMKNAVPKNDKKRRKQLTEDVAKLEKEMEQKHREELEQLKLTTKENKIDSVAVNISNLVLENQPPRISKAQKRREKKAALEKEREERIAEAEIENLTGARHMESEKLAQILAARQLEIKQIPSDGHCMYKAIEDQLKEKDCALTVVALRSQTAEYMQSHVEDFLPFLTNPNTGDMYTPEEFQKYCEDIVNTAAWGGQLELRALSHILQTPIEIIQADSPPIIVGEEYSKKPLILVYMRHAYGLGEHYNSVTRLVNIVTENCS
Method in brief: (§1)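 In triplicate, 495 µg of HEK293T lysate per sample was incubated with fragment at 200 µM or vehicle for 3 h. Biotin-Ahx-Ub-VS was then added to 0.5 µM final for 1 h, and labelled DUBs were captured with NeutrAvidin, digested with LysC and trypsin, and measured by diaPASEF LC-MS/MS. Data are average log2 fragment/vehicle ratios by unpaired t-test from global-median-normalised Spectronaut label-free quantities, restricted to proteins with ≥2 unique peptides.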

OTUD7B = target: T2, OTUD7B (UniProt Q6GQQ9)
T2 sequence (whole entry): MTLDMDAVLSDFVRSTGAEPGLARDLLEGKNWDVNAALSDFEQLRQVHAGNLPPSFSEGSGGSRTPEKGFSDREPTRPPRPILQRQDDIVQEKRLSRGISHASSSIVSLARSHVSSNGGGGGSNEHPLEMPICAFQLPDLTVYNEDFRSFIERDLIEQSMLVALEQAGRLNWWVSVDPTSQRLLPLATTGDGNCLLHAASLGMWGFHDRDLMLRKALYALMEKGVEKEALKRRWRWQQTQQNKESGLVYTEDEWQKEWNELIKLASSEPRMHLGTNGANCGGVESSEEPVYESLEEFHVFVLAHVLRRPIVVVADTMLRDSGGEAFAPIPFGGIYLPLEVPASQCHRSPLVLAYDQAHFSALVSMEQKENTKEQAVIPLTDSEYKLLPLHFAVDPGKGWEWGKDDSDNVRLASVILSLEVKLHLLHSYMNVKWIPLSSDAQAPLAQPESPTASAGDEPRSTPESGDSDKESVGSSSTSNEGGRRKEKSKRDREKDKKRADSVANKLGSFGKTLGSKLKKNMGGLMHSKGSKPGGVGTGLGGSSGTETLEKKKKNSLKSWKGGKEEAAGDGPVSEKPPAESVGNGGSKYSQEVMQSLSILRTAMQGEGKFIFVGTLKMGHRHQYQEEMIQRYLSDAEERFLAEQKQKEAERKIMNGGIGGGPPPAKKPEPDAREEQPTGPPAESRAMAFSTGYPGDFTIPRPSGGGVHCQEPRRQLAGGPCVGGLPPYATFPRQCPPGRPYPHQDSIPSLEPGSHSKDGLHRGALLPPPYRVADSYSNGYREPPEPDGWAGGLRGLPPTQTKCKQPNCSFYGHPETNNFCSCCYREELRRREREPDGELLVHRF
Method in brief: as §1

PRPF8 = PRPF8 (UniProt Q6P2Q9)
Method in brief: as §1

PSMD7 = target: T3, PSMD7 (UniProt P51665)
T3 sequence (whole entry): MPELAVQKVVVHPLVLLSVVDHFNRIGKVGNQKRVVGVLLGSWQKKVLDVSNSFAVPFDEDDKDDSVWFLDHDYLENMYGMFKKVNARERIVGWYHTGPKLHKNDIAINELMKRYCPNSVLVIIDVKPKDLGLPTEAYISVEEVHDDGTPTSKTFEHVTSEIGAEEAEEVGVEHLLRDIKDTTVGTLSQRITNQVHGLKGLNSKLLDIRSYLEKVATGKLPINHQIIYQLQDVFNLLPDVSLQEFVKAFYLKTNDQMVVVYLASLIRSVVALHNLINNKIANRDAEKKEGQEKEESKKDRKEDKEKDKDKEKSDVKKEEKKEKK
Method in brief: as §1

UCHL1 = UCHL1 (UniProt P09936)
Sequence of UCHL1 (P09936 whole entry, looked up): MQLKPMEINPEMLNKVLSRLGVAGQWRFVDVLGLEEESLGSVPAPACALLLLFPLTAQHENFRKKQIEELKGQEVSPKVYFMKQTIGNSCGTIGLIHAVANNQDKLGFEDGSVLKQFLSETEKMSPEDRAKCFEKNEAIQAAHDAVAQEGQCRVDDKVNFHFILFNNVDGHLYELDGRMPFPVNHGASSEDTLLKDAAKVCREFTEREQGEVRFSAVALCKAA
Method in brief: as §1

UCHL3 = target: T4, UCHL3 (UniProt P15374)
T4 sequence (whole entry): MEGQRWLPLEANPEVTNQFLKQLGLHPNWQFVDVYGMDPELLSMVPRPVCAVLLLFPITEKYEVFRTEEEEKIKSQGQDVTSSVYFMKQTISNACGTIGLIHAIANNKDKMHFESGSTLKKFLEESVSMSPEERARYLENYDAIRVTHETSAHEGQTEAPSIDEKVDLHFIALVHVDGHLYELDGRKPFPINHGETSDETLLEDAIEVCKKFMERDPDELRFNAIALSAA
Method in brief: as §1

UCHL5 = target: T5, UCHL5 (UniProt Q9Y5K5)
T5 sequence (whole entry): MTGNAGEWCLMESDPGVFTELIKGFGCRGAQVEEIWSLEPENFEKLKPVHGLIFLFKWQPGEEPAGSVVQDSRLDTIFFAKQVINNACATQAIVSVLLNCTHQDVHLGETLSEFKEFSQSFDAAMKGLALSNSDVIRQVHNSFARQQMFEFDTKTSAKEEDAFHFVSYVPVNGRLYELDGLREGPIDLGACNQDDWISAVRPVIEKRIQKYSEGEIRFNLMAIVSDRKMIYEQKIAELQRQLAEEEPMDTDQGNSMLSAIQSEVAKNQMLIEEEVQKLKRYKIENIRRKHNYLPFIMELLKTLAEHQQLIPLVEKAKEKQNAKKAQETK
Method in brief: as §1

USP10 = USP10 (UniProt Q14694)
Sequence of USP10 (Q14694 whole entry): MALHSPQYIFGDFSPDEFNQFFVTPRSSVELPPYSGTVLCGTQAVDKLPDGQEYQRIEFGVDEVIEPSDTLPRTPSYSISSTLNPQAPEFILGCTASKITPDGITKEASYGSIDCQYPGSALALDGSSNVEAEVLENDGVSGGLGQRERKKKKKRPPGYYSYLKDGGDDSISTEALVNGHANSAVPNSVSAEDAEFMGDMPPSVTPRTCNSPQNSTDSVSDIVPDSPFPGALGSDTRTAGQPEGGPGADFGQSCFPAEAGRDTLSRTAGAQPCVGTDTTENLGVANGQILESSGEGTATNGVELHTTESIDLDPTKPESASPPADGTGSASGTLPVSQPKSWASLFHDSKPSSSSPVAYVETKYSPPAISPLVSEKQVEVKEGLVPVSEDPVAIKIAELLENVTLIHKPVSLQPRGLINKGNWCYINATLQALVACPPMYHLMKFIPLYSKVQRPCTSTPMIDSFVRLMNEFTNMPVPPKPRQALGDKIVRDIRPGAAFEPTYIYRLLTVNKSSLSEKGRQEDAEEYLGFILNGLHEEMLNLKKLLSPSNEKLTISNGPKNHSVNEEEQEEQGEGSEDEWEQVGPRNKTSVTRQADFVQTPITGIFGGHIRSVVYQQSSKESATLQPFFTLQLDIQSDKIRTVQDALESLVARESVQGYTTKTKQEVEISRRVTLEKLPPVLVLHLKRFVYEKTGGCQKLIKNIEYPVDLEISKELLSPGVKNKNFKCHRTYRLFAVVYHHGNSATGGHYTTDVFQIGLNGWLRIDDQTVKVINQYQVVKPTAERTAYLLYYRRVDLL
Method in brief: as §1

USP15 = target: T6, USP15 (UniProt Q9Y4E8)
T6 sequence (whole entry): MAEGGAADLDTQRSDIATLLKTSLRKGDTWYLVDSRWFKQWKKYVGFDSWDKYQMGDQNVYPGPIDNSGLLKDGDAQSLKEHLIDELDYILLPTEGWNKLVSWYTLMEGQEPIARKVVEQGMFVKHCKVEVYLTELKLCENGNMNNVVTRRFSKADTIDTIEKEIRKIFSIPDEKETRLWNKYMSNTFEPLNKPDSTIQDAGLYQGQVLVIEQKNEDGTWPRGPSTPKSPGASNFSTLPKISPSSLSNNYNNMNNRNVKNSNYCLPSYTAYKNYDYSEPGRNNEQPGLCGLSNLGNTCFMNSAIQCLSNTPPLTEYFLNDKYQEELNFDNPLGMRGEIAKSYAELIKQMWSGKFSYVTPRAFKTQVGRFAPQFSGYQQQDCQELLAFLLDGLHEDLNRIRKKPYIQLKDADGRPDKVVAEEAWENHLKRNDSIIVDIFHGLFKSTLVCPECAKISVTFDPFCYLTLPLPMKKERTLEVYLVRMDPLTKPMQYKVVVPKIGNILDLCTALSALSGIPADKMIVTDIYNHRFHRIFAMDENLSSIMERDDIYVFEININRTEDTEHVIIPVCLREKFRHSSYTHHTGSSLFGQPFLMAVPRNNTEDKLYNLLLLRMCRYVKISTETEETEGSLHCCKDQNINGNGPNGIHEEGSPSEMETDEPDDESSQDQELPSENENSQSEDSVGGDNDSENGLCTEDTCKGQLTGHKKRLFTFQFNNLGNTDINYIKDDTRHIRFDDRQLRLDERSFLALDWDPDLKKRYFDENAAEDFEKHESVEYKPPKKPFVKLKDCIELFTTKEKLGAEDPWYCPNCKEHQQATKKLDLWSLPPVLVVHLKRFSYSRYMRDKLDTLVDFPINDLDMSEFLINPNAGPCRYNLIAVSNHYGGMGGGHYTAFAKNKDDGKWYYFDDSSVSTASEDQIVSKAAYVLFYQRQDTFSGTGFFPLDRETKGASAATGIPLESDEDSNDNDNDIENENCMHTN
Method in brief: as §1

USP16 = USP16 (UniProt Q9Y5T5)
Sequence of USP16 (Q9Y5T5 whole entry, looked up): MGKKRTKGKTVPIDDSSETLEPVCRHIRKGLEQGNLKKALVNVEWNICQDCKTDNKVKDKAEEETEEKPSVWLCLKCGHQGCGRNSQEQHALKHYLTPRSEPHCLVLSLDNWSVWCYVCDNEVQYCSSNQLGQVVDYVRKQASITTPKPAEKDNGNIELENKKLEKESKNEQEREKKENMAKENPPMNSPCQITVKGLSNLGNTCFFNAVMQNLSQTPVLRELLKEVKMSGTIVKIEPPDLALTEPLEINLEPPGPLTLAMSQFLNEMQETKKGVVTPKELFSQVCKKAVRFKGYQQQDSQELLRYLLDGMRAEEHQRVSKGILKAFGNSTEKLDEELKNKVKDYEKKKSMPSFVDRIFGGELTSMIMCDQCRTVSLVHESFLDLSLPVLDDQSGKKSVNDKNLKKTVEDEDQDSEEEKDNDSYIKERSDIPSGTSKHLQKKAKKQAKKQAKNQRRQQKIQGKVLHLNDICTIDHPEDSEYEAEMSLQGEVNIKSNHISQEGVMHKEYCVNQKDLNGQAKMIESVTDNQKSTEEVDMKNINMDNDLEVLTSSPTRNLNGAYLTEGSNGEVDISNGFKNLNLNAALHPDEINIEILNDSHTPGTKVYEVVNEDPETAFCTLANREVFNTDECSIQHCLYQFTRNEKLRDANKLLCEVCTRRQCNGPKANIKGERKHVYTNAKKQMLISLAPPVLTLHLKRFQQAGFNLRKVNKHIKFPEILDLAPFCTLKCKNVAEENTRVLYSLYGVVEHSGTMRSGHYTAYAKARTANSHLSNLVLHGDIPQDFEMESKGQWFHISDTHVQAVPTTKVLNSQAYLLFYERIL
Method in brief: as §1

SMILES: O=C(CCl)NCc1cccc(N2CCCC2=O)c1
- log2 ratio of Biotin-Ahx-Ub-VS probe labelling (OTUD6B): 0.058
- log2 ratio of Biotin-Ahx-Ub-VS probe labelling (OTUD7B): -0.585
- log2 ratio of Biotin-Ahx-Ub-VS probe labelling (PRPF8): -0.0281
- log2 ratio of Biotin-Ahx-Ub-VS probe labelling (PSMD7): -0.0566
- log2 ratio of Biotin-Ahx-Ub-VS probe labelling (UCHL1): -0.979
- log2 ratio of Biotin-Ahx-Ub-VS probe labelling (UCHL3): 0.302
- log2 ratio of Biotin-Ahx-Ub-VS probe labelling (UCHL5): -0.112
- log2 ratio of Biotin-Ahx-Ub-VS probe labelling (USP10): 0.0755
- log2 ratio of Biotin-Ahx-Ub-VS probe labelling (USP15): 0.049
- log2 ratio of Biotin-Ahx-Ub-VS probe labelling (USP16): -1 (active)
